# Screens from PubChem BioAssay.
# GLP-1R inv ag – inverse agonists of human GLP-1 receptor; P43220; HEK293 GLP-1R CRE-luciferase, luminescence, 24 h; GLP-1R form is constitutively active; Potency, µM (series often up to 38.3 µM), inactives show top-dose activity change, negative = inhibition, hits mostly inhibitors; 1.6% of 410,000 active; further: on the % scale 0 is the no-effect control and ±100 the full control effect; nearly all actives have a fitted effect of over 55% in size
# Target sequence (P43220 whole entry, looked up): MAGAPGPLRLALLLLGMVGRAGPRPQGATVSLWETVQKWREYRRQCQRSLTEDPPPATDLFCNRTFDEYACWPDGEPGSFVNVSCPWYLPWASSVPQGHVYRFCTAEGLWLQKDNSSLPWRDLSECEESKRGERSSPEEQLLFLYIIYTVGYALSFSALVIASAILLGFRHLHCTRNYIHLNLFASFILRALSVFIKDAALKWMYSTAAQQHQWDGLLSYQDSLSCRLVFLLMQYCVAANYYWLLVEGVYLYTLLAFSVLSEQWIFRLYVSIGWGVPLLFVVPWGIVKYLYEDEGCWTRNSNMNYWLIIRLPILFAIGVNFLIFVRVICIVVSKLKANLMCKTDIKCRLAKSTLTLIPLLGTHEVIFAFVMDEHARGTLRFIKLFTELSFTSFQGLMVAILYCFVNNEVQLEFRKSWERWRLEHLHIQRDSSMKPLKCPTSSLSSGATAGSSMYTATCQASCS
#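 Inverse agonists were sought by their lowering of basal cAMP reporter luciferase output in HEK293 cells stably carrying constitutively active human GLP-1R, after 24 h compound treatment.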
# GLP1R cytotox – cytotoxicity in counter-screen for GLP-1R inverse agonists. HEK293 cAMP-luciferase reporter cells, luminescence, 24 h. Potency, µM (highest dose often 38.3 µM), without a hit: at the top dose activity change, negative = inhibition, most hits filed as inhibitors. 0.13% of 410,000 active. AID 624418;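 further: loss of luciferase light is scored as toxicity; on the % scale 0 is the no-effect control and ±100 the full control effect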
#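 Luminescence readout: signal drop marks cytotoxicity. Plated cells grew 12 h at 37 °C, 5% CO2, received 23 nL compound for 24 h, then got luciferase reagent, read after 12 min at RT.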
# ClpP mod – qHTS Assay for Activators of ClpP | purified B. subtilis ClpP, FRET peptide cleavage, 20 min | Potency, µM (titrated, usually from 57.5 µM), without a hit: at the top dose activity change, negative = active | 1.9% of 340,000 active; active means well fitted falling curve with a large enough effect; inconclusive means small, poorly fitted or top-dose-only effect; inactive means no such curve, though single readings can be large or run the other way; further: the source files actives as falling curves though it sought activators and does not explain the sign; nearly all actives have a fitted effect of over 65% in size
#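 Purified B. subtilis ClpP, 10 microg/mL final in Tris/HCl pH8 with KCl, BSA, glycerol and Tween-20, cleaved an Abz/nitrotyrosine-quenched decapeptide. Fluorescence (ex 320, em 430) was read at 0 and 20 min at room temperature. Delta was normalized to 5.8 microM ADEP and DMSO/no-enzyme controls.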
# GLP-1R agonist – GLP-1 receptor (human) agonism; HEK293 GLP-1R CRE-luciferase, luminescence, 4-6 h; cells express a hypersensitive GLP-1R form; Potency, µM (highest dose often 45.6 µM), for inactives: at the top dose activation, hits mostly activators; 0.007% of 380,000 active; further: % of control where 0% means no effect
# * hit, by the source's call; ? = inconclusive; · = not tested or not shown. Compounds with a hit are over-represented: about 3.2% of the library has one in this group of screens. Unless noted, the call rests on the fitted dose curve; in most records, active means well fitted curve in the direction sought with a large enough effect; inconclusive means small, poorly fitted or top-dose-only effect, or another doubt; inactive means no such curve, though single readings can be large; an effect the other way counts as inactive or inconclusive. Potency means the concentration at half of the fitted maximal effect.
SMILES,GLP-1R inv ag,GLP1R cytotox,ClpP mod,GLP-1R agonist
Oc1c(N=Nc2ccccn2)ccc2ccccc12,?,5.01µM*,0.3%,-17.4%
Cc1cc(NS(=O)(=O)c2ccc(NC(=O)COc3ccccc3Br)cc2)no1,6.3%,-8.6%,-2.0%,·
CCN(C(=O)c1noc2c1COc1ccc(C)cc1-2)c1cccc(C)c1,?,4.1%,-7.0%,-7.4%
Cc1nc2nc(SCC(=O)NC3CCCCC3)nn2c(C)c1Cc1ccccc1Cl,?,-2.3%,-10.7%,1.0%
COc1ccc(Cl)cc1C(=O)NCc1nc(-c2cccc(C)c2)no1,-24.5%,-12.0%,-3.6%,·
CCCN1CCN(S(=O)(=O)c2ccc3c(c2)NC(=O)C(C)S3)CC1 (stereo not drawn),-20.5%,-11.8%,0.2%,-2.2%
COc1ccc(CNC(=O)c2cccn2-c2nnc(N3CCCCC3)s2)c(OC)c1,6.3%,-0.5%,?,·
Cc1ccc(-c2nc3cccnc3s2)cc1NC(=O)C(C)C,2.2%,-11.2%,?,·
COc1cc(NC(=O)CSc2nc(=O)n(CCN3CCOCC3)c3c2CCC3)cc(OC)c1,-1.5%,-4.5%,-1.6%,4.5%
Cc1c(C(=O)N(Cc2ccccc2Cl)C2CCS(=O)(=O)C2)oc2ccccc12 (stereo not drawn),10µM*,-30.8%,0.1%,13.7%
Cc1cc2nc(-c3ccc(SCc4ccccn4)nc3)[nH]c2cc1C,?,?,·,-0.5%
CN(C)S(=O)(=O)N(CC(=O)NCCSCc1ccc(Cl)cc1)c1ccccc1,8.91µM*,4.9%,·,15.2%
S=C(Nc1cccc(Br)c1)c1ccccc1,12.6µM*,-5.5%,-0.2%,4.4%
O=C(Cc1cccs1)Nc1cccc(-c2nc3cc4ccccc4cc3[nH]2)c1,11.2µM*,-22.1%,28.2µM*,-26.5%
COc1cccc2c1nc(C)c1cc(C)oc12,19.2%,-11.1%,28.2µM*,25.7%
CCCCCC(=O)NNC(=O)c1ccc(F)cc1,10.9%,-13.1%,2.82µM*,-7.3%
Cc1ccc(NCC(O)Cn2cnc3c2c(=O)n(C)c(=O)n3C)cc1 (stereo not drawn),1.7%,-8.5%,28.2µM*,1.1%
O=c1c2ccccc2ncn1-c1ccc([N+](=O)[O-])cc1[N+](=O)[O-],5.62µM*,-24.2%,·,-0.2%
COc1ccc(/C=C2\SC(=S)N(CCCC(=O)Nc3ccc(O)cc3)C2=O)cc1,?,?,0.3%,-1.4%
Nc1nc(N)c2c(OCc3ccc(C(F)(F)F)cc3)cccc2n1,·,·,4.5%,·
